Screens from PubChem.
Hits are enriched below; roughly 7.5% of the tested compounds scored in any of these assays.
Rab9 promoter act: qHTS Assay for Rab9 Promoter Activators | Huh7 Rab9 promoter-luciferase reporter, luminescence, 24 h | Potency, µM (top dose mostly 9.22 µM), for the others: at the top dose activation, negative = inhibition, most hits filed as activators | hit rate 2.8% among 320,000; also: % of control where 0% means no effect; nearly all actives have a fitted effect of over 60% in size
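Cells were plated at 1500 per well in reduced-serum medium with 10% FBS and left 2 h. Compound in DMSO was then added for 24 h at 37 °C. Reporter signal was read by luminescence after 10 min with luciferase detection reagent.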
SMN2 splice up: qHTS Assay for Enhancers of SMN2 Splice Variant Expression | HEK293 SMN2-luciferase splicing reporter, luminescence, 30-36 h | Potency, µM (doses to about 46.1 µM), for inactives: at the top dose activity change, positive = activation, actives largely listed as activators | hit rate 2.8% among 210,000 | AID 1458, 2008; also: % of control where 0% means no effect; nearly all actives have a fitted effect of over 55% in size
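HEK293 cells carry an SMN2 […]–luciferase reporter in which exon 7 inclusion puts luciferase in frame. Cells were plated 10-12 h before compound addition, then incubated 30-36 h at 37C. ONE-Glo luminescence was read; sodium butyrate at 4.5 mM final served as control.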
FLuc counter: qHTS profiling assay for firefly luciferase inhibitor/activator using purifed enzyme and Km concentrations of substrates (counterscreen for miR-21 project) | Luciferin 4-monooxygenase (Photinus pyralis), P08659 | purified FLuc, Km substrates, luminescence inhibition | Potency, µM (top dose mostly 57.5 µM), for the others: at the top dose activity change, negative = inhibition, actives largely listed as inhibitors | hit rate 6.9% among 360,000;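 also: plate controls were vehicle for no effect and reference inhibitor for full effect; nearly all actives have a fitted effect of over 55% in size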
Target sequence (P08659 whole entry, looked up): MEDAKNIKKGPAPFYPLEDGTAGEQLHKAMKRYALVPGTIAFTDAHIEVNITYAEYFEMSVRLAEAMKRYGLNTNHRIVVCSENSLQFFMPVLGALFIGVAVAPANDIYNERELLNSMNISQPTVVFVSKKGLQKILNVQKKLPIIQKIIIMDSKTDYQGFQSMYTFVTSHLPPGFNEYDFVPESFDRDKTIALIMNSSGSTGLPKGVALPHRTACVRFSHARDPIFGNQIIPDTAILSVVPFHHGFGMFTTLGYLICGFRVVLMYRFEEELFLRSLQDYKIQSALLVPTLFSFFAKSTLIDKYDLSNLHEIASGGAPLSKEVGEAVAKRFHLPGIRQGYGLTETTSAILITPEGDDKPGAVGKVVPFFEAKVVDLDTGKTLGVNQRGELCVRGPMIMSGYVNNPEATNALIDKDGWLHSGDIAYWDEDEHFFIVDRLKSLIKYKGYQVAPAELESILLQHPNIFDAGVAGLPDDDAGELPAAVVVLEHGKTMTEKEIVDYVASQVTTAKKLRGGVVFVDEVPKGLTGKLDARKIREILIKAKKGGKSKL
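Purified P. pyralis luciferase, 10 nM final, with Km-level 10 uM D-luciferin and 10 uM ATP in 50 mM Tris acetate pH 7.5, 10 mM Mg acetate, 0.01% Tween-20, 0.05% BSA; 6-point qHTS titration about 60 µM downward; luminescence read.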
NPC1 promoter act: qHTS Assay for NPC1 Promoter Activators | Huh7 NPC1 promoter luciferase reporter, 24 h | Potency, µM (highest dose often 9.22 µM), for inactives: at the highest dose activation, actives largely listed as activators | hit rate 2.4% among 320,000; also: % of control where 0% means no effect; nearly all actives have a fitted effect of over 60% in size
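Cells: Huh7 expressing luciferase under the NPC1 promoter, 1500/well. Seeded 2 h, compound added, incubated 24 h at 37 °C. Luciferase reagent, 10 min ambient, then luminescence.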
Luc counter: Counterscreen for Luciferase (Kinase-Glo TM) Inhibition. Luciferin 4-monooxygenase (Photuris pensylvanica), Q27757. Kinase-Glo luciferase, ATP luminescence, 8 min. Potency, µM (titrated, usually from 38.3 µM), for the others: at the highest dose activity change, negative = inhibition, actives largely listed as inhibitors. hit rate 0.28% among 200,000; also: % is scaled to controls: 0 for no effect and ±100 for the full control effect; nearly all actives have a fitted effect of over 60% in size
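Substrate mix (final 50 mM imidazole pH 7.2, 50 mM KCl, 7 mM MgCl2, 10 uM ATP, 0.01% Tween 20, 0.05% BSA) plus pin-tool compound, then Kinase-Glo detection mix; 8 min ambient, luminescence read.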
ELG1 genotox: qHTS screen for small molecules that induce genotoxicity in human embryonic kidney (HEK293T) cells expressing luciferase-tagged ELG1; HEK293T ELG1-luciferase reporter, luminescence, 16 h; Potency, µM (top dose mostly 46 µM), for inactives: at the highest dose activity change, positive = activation, usual class: activators; hit rate 1.3% among 330,000; also: % of control where 0% means no effect; nearly all actives have a fitted effect of over 60% in size
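Cells (2,000/well) expressing the ELG1-luciferase fusion are dosed by pin tool and kept 16 hr at 37 °C, 5% CO2. Signal comes from ONE-Glo luciferase reagent after 30 min at room temperature.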
* hit, by the source's call; ? = inconclusive; . = no result shown; ! = a repeat was not active; [ ] = remark or other dose. Calls follow the shape of the dose curve; as a rule, active = well fitted curve in the direction sought with a large enough effect; inconclusive = small, poorly fitted or top-dose-only effect, or another doubt; inactive = no such curve, though single readings can be large; an effect the other way counts as inactive or inconclusive. Potency is read from the fitted curve at half-maximal effect.

SMILES	Rab9 promoter act	SMN2 splice up	FLuc counter	NPC1 promoter act	Luc counter	ELG1 genotox
O=C(Nc1cccc(S(=O)(=O)NC2=NCCC2)c1)c1ccccc1	.	.	.	.	.	-1%
CCOc1ccc(C(=O)NCC(=O)OCC(=O)Nc2ccc(C)c(S(=O)(=O)N(C)C)c2)cc1	-3%	1%	4.8µM*	-3%	6%	2%
COc1ccccc1NC(=O)CSc1nc2nc(C)cc(C)c2c(=O)[nH]1	-3%	3.5µM*	-1%	-2%	4%	17%
CSc1ccc(/C=C/c2nc3ccccc3n2S(=O)(=O)c2cccc(Cl)c2)cc1	.	?	0.076µM*	.	.	.
O=S(=O)(NCCc1csc2nc(-c3ccc(F)cc3)nn12)c1ccc(Br)cc1	.	.	3%	.	.	.
Cc1c(C)c2ccc(OCC(=O)N(C)C)c(C)c2oc1=O	-1%	?	-16%	-1%	1%	?
Cc1ccc(-c2cc(C(=O)NC3=NCCS3)c3cc(Br)ccc3n2)o1	10%	5%	6µM*	4%	0%	-6%
Cc1cccc(C(=O)NNC(=O)c2ccc(Cl)cc2)c1O	?	16µM*	11µM*	?	0%	9.2µM*
COc1ccc2c(=O)c(-c3ccccc3)coc2c1	0.79µM*	11µM*	3µM*	0.71µM*	2.8µM*!	1%
CC1CCC/C(=C\Nc2ccc(C(=O)O)c(O)c2)C1=O (stereo unspecified)	3.5µM*	.	11µM*	3.5µM*	.	?
O=C(Nc1cccn(Cc2cccc(F)c2)c1=O)NC1CCCCC1	0%	-19%	?	0%	3%	-2%
CC(=O)Nc1ccc(-c2csc(NNC(=O)c3ccccc3)n2)cc1	19%	-1%	4%	-1%	4%	-1%
O=C(/C=C/c1ccccc1[N+](=O)[O-])Nc1cccc(S(=O)(=O)NC2=NCCCCC2)c1	.	.	.	.	.	0%
CSc1ccc(S(=O)(=O)NCC(=O)OCC(=O)N(C)Cc2ccccc2)cc1[N+](=O)[O-]	1%	.	8%	-1%	.	5%
Cc1c(-c2ccccc2)nnn1-c1ccc(F)cc1F	?	.	21µM*	?	.	?
COC(=O)c1c(NC(=O)COC(=O)c2ccc(O)cc2)sc2c1CCCCC2	1%	.	-1%	6%	.	-4%
COC(=O)c1cccc(C(=O)Nc2ccc(C)cc2)n1	?	-4%	12µM*	3.5µM*	-20%	10%
Oc1ccc2cc(SSc3ccc4cc(O)ccc4c3)ccc2c1	.	-40%	.	.	.	.
COc1ccccc1OCC(=O)OC/C(O)=C(\C#N)c1nc2ccccc2[nH]1	-7%	1%	?	4%	0%	?
Cc1ccc(NC(=S)c2nc3ccccc3[nH]2)cc1	0.63µM*	28µM*	0.67µM*	4µM*	-21%	?
CC1CCCCN1C(=O)CNCC1CCCO1 (stereo unspecified)	-13%	.	0%	1%	-3%	-5%
CCN1C(=O)CC(C(=O)Nc2ccc(OC)cc2)SC1=Nc1ccc(C)c(C)c1 (stereo unspecified)	.	-9%	-1%	.	.	.
Cc1ccc(OCc2cnc(Cl)s2)c(C)c1	0%	0%	11µM*	4%	-1%	19%
CC(Sc1nnc(NC2CC2)s1)C(=O)Nc1ccc(S(N)(=O)=O)cc1 (stereo unspecified)	.	.	.	.	.	1%
Clc1ccc2nc(CSc3nnc4ccccn34)cn2c1	1µM*	10µM*	7.6µM*	0.5µM*	-12%	8.2µM*
SMILES	Rab9 promoter act	SMN2 splice up	FLuc counter	NPC1 promoter act	Luc counter	ELG1 genotox
O=C(Cn1cc(SCc2ccc(F)cc2)c2ccccc21)N1CCCCCC1	.	.	-2%	.	.	.
O=C(Nc1sc2c(c1C(=O)NCc1ccccc1)CCCC2)c1cc(=O)c2cc(Cl)ccc2o1	.	-5%	0%	.	.	.
CCSc1nc2n(n1)C(c1ccc(Cl)cc1Cl)C(C(=O)Nc1ccccc1C)=C(C)N2 (stereo unspecified)	.	.	-2%	.	.	.
Cc1ccn2cc(CSc3ccccc3N)nc2c1	0.63µM*	?	11µM*	2.2µM*	-4%	?
Cc1ccccc1C(=O)O/N=C(\N)c1cccc([N+](=O)[O-])c1	4.5µM*	?	0.6µM*	?	?	?
Cc1c(Cl)cccc1Nc1ncccc1C(=O)O	-1%	.	?	5%	.	4%
COc1ccc(N2CCN(c3csc4ccc(Cl)cc4c3=O)CC2)cc1	.	.	-20%	.	.	.
C(=N\c1nc2ccccc2[nH]1)/c1cccs1	0%	0%	1.1µM*	-4%	?	1%
O=C(OCCc1ccccc1)c1cc(O)c(O)c(O)c1	16%	.	24µM*	-2%	.	?
Cc1ccc(C(=O)Nc2nc3ccc(S(C)(=O)=O)cc3s2)s1	1.4µM*	11µM*	2.4µM*	1.8µM*	-6%	16µM*
COc1ccc(NCc2c(O)ccc3ccccc23)cc1	.	-10%[9.22 µM]	.	.	-5%[7.66 µM]	.
Cc1ccc(C)c2nc3sc(C(=O)O)cc3cc12	-1%	-18%	24µM*	-6%	-1%	3%
N#Cc1ccccc1S(=O)(=O)N1CCN(CC(O)COc2ccccc2F)CC1 (stereo unspecified)	-7%	.	1%	-1%	.	-1%
CCn1c(C)nc2cc(C(=O)OC)ccc21	12%	.	0%	5%	1%	8%
CCOC(=O)C1=C(C)N=C2SCCC(=O)N2C1c1ccc(OCc2ccccc2)cc1 (stereo unspecified)	.	?	-4%	.	.	.
